Assay results published in PubChem BioAssay (Tox21).
Records with an inconclusive call do not appear. Some compounds were tested as several samples or in several runs, with calls that do not always agree. The source made the active and inactive calls. Calls follow the shape of the full dose curve.

biological target: Acetylcholinesterase (Homo sapiens) (UniProt P22303); assay: Acetylcholinesterase (AChE) small molecule antagonists: enzyme-based qHTS assay (AID 1347397); settings: Potency: AChE enzyme activity inhibition; outcome: AChE enzyme activity inhibition; series mostly up to 115 µM; activity change, negative = inhibition: at the top concentration; also: nearly all actives have a fitted effect of over 55% in size
Sequence (P22303 whole entry, looked up): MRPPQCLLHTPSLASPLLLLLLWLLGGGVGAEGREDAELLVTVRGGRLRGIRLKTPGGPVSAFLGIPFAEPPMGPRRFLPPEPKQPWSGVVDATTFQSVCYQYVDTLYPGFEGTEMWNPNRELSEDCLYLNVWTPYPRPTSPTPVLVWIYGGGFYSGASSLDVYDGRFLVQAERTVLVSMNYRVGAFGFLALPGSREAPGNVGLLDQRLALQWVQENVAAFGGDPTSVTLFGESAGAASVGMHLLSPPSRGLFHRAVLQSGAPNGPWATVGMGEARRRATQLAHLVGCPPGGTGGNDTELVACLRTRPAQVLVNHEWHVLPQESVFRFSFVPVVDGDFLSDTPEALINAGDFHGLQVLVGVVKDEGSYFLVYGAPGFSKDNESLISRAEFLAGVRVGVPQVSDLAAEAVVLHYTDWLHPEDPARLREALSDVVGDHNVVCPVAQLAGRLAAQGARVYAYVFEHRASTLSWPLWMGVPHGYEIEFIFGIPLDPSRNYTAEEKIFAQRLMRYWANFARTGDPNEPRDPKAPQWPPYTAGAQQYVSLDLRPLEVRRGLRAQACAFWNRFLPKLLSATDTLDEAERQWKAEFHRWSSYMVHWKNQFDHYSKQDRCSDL
In short: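 Tox21 library chemicals are tested in qHTS format against recombinant human AChE. The enzyme, dispensed at 50 mU/mL, sits with compound for 30 min at room temperature. A DTNB–acetylthiocholine cocktail follows, and colour is read after 10 min.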
% is scaled to controls: 0 for no effect and ±100 for the full control effect; potency is read from the fitted curve at half-maximal effect.

`Cc1cccc(OCCOc2cccc(C)c2)c1` was tested. Which “activity change, negative = inhibition” value did it give?
The value was -1.79% (inactive).

With `CCOC(=O)COc1ccc2c(C)c(CCN(CC)CC)c(=O)oc2c1Cl` as the compound, how does the Potency read?
Its Potency is 15.5 µM (active).

`CC1(C)O[C@@H]2C[C@H]3[C@@H]4C[C@H](F)C5=CC(=O)C=C[C@]5(C)[C@H]4[C@@H](O)C[C@]3(C)[C@]2(C(=O)CO)O1` was tested. Which “activity change, negative = inhibition” value did it give?
The value was 4.51% [at 53 µM] (inactive).

Which “activity change, negative = inhibition” value does the source give for `CCCCOCCOCCOCCCC` here?
Its value is -0.0383% (inactive).

With `CCC(=O)/C=C/C1C(C)=CCCC1(C)C` (stereo not given) as the compound, how does the Potency read?
Its Potency is “inactive”.

`Nc1cc(Cl)c([N+](=O)[O-])cc1O` was tested. Which “activity change, negative = inhibition” value did it give?
Its value is 15% (inactive).

How did the Potency turn out when `C=C(C)C1CC=C(C)C(OC(C)=O)C1` (stereo not given) was run?
Its Potency is “inactive”.

How did the Potency turn out when `CCCCOCCO` was run?
The Potency was “inactive”.

Which “activity change, negative = inhibition” value does the source give for `CC(=O)NCCO` here?
The value was 0.774% (inactive).

How did the Potency turn out when `CCCCCCCO` was run?
The Potency was “inactive”.

With `CC(C)c1ccc2ncccc2c1` as the compound, how does the “activity change, negative = inhibition” value read?
Its value is 0.756% (inactive).

Which “activity change, negative = inhibition” value does the source give for `C=CC(C)(CCC=C(C)C)OC(=O)c1ccccc1` (stereo not given) here?
Its value is -0.827% (inactive).

`O=S(=O)(O)c1ccc(O)c2ncccc12` was tested. Which “activity change, negative = inhibition” value did it give?
The value was 5.77% (inactive).

`Cc1ncc(CO)c(CN)c1O` was tested. Which “activity change, negative = inhibition” value did it give?
Its value is 0.0948% [at 53 µM] (inactive).

For `CC(C)CC(C)(N)C#N` (stereo not given), which “activity change, negative = inhibition” value is on record?
The value was 4.01% (inactive).

Which Potency does the source give for `C[C@]12CC[C@@H]3c4ccc(O)cc4CC[C@H]3[C@@H]1CC[C@H]2O` here?
Its Potency is “inactive”.

`COC(=O)c1ccccc1C` was tested. Which “activity change, negative = inhibition” value did it give?
Its value is 0.0008% (inactive).

With `C=C(C)CNCC` as the compound, how does the Potency read?
The Potency was “inactive”.

With `CCCCNS(=O)(=O)c1ccccc1` as the compound, how does the Potency read?
The Potency was “inactive”.

Which “activity change, negative = inhibition” value does the source give for `CCCOC(=O)c1ccc(C(=O)OCCC)nc1` here?
Its value is -1.45% (inactive).

`C=C(C)C(=O)OCCN(C)C` was tested. Which “activity change, negative = inhibition” value did it give?
The value was 1.18% (inactive).

For `Nc1nc2c(ncn2CCC(CO)CO)c(=O)[nH]1`, which “activity change, negative = inhibition” value is on record?
Its value is 0% [at 53 µM] (inactive).

For `CCC(C)(C)CC`, which “activity change, negative = inhibition” value is on record?
The value was 1.76% (inactive).

`CCOC(=O)c1ccc(N)cc1` was tested. Which Potency did it give?
Its Potency is “inactive”.

`O=C(O)Cc1cccc2ccccc12` was tested. Which Potency did it give?
The Potency was “inactive”.

`COCc1c(C(C)C)nc(C(C)C)c(/C=C/[C@@H](O)C[C@@H](O)CC(=O)O)c1-c1ccc(F)cc1` was tested. Which Potency did it give?
Its Potency is “inactive”.

`O=C(O)CN(CCOCCOCCN(CC(=O)O)CC(=O)O)CC(=O)O` was tested. Which activity change, negative = inhibition did it give?
The activity change, negative = inhibition was -0.554% [at 0.435 µM] (inactive).

How did the Potency turn out when `CC1(C)S[C@@H]2[C@H](NC(=O)[C@H](N)c3ccccc3)C(=O)N2[C@H]1C(=O)O` was run?
The Potency was “inactive”.

For `Oc1ccc(/C=C/c2cc(O)cc(O)c2)cc1`, which Potency is on record?
The Potency was “inactive”.

With `CCCCN(CCCC)CCC(O)c1cc2c(Cl)cc(Cl)cc2c2cc(C(F)(F)F)ccc12` (stereo not given) as the compound, how does the “activity change, negative = inhibition” value read?
The value was 1.21% [at 53 µM] (inactive).

With `Cc1ccc(N)c(S(=O)(=O)O)c1` as the compound, how does the Potency read?
The Potency was “inactive”.

Which “activity change, negative = inhibition” value does the source give for `Nc1cc(Cl)c(N)c(Cl)c1` here?
Its value is 0.825% (inactive).

`O=C(O)c1ccc2c(c1)C(=O)OC2=O` was tested. Which Potency did it give?
Its Potency is “inactive”.

How did the “activity change, negative = inhibition” value turn out when `O=C1OCCO1` was run?
Its value is 1.22% (inactive).

With `CC1(C)[C@H]2CC[C@]1(C)[C@H](O)C2` as the compound, how does the “activity change, negative = inhibition” value read?
The value was 3.09% (inactive).

For `CC(=O)O[C@H]1CC[C@@]2(C)C(=CC[C@@H]3[C@@H]2CC[C@]2(C)C(C(C)=O)=CC[C@@H]32)C1`, which “activity change, negative = inhibition” value is on record?
Its value is 0.139% [at 53 µM] (inactive).

With `O=S(=O)(O)c1cccc(S(=O)(=O)O)c1` as the compound, how does the “activity change, negative = inhibition” value read?
The value was -0.129% (inactive).

Which “activity change, negative = inhibition” value does the source give for `CC1(C)O[C@@H]2C[C@H]3[C@@H]4CCC5=CC(=O)C=C[C@]5(C)[C@H]4[C@@H](O)C[C@]3(C)[C@]2(C(=O)CO)O1` here?
The value was 0.787% [at 53 µM] (inactive).

With `COCCC(=O)OC` as the compound, how does the “activity change, negative = inhibition” value read?
Its value is -0.278% (inactive).

`CC(=O)CCc1ccccc1` was tested. Which Potency did it give?
The Potency was “inactive”.

biological target: Acetylcholinesterase (Homo sapiens) (UniProt P22303); assay: Acetylcholinesterase (AChE) small molecule antagonists: fluorescence cell-based qHTS assay (AID 1347398); settings: SH-SY5Y cells; Potency: AChE activity; outcome: AChE activity; series mostly up to 115 µM; activity change, negative = inhibition: at the top concentration; also: nearly all actives have a fitted effect of over 50% in size
In short: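 Cellular AChE inhibition: SH-SY5Y cells treated with test chemical for 30 min at 37 C, then acetylthiocholine hydrolysis followed over 40 min at room temperature via thiocholine-reactive Thiolite Green fluorescence (490/520 nm).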

How did the “activity change, negative = inhibition” value turn out when `Cc1cccc(OCCOc2cccc(C)c2)c1` was run?
Its value is 3.38% (inactive).

How did the Potency turn out when `CCOC(=O)COc1ccc2c(C)c(CCN(CC)CC)c(=O)oc2c1Cl` was run?
Its Potency is 6.92 µM (active).

For `CC1(C)O[C@@H]2C[C@H]3[C@@H]4C[C@H](F)C5=CC(=O)C=C[C@]5(C)[C@H]4[C@@H](O)C[C@]3(C)[C@]2(C(=O)CO)O1`, which “activity change, negative = inhibition” value is on record?
Its value is -0.904% [at 53.7 µM] (inactive).

Which “activity change, negative = inhibition” value does the source give for `CCCCOCCOCCOCCCC` here?
The value was 5.96% (inactive).

`CCC(=O)/C=C/C1C(C)=CCCC1(C)C` (stereo not given) was tested. Which Potency did it give?
The Potency was “inactive”.

With `Nc1cc(Cl)c([N+](=O)[O-])cc1O` as the compound, how does the “activity change, negative = inhibition” value read?
Its value is -3.69% (inactive).

With `C=C(C)C1CC=C(C)C(OC(C)=O)C1` (stereo not given) as the compound, how does the Potency read?
The Potency was “inactive”.

With `CCCCOCCO` as the compound, how does the Potency read?
Its Potency is “inactive”.

How did the “activity change, negative = inhibition” value turn out when `CC(=O)NCCO` was run?
The value was 0.933% (inactive).

With `CCCCCCCO` as the compound, how does the Potency read?
Its Potency is “inactive”.

How did the “activity change, negative = inhibition” value turn out when `CC(C)c1ccc2ncccc2c1` was run?
The value was 1.16% (inactive).

With `C=CC(C)(CCC=C(C)C)OC(=O)c1ccccc1` (stereo not given) as the compound, how does the “activity change, negative = inhibition” value read?
The value was -1.11% (inactive).

Which “activity change, negative = inhibition” value does the source give for `O=S(=O)(O)c1ccc(O)c2ncccc12` here?
The value was 8.76% (inactive).

With `Cc1ncc(CO)c(CN)c1O` as the compound, how does the “activity change, negative = inhibition” value read?
Its value is 26.9% [at 53.7 µM] (inactive).

`CC(C)CC(C)(N)C#N` (stereo not given) was tested. Which “activity change, negative = inhibition” value did it give?
Its value is 0.499% (inactive).

Which Potency does the source give for `C[C@]12CC[C@@H]3c4ccc(O)cc4CC[C@H]3[C@@H]1CC[C@H]2O` here?
The Potency was “inactive”.

For `COC(=O)c1ccccc1C`, which “activity change, negative = inhibition” value is on record?
The value was 2.29% (inactive).

With `C=C(C)CNCC` as the compound, how does the Potency read?
Its Potency is “inactive”.

How did the Potency turn out when `CCCCNS(=O)(=O)c1ccccc1` was run?
Its Potency is “inactive”.

With `CCCOC(=O)c1ccc(C(=O)OCCC)nc1` as the compound, how does the “activity change, negative = inhibition” value read?
Its value is -8.52% (inactive).

With `C=C(C)C(=O)OCCN(C)C` as the compound, how does the “activity change, negative = inhibition” value read?
Its value is 1.33% (inactive).

How did the “activity change, negative = inhibition” value turn out when `Nc1nc2c(ncn2CCC(CO)CO)c(=O)[nH]1` was run?
Its value is 2.49% [at 53.7 µM] (inactive).

How did the “activity change, negative = inhibition” value turn out when `CCC(C)(C)CC` was run?
The value was 3.99% (inactive).

Which Potency does the source give for `CCOC(=O)c1ccc(N)cc1` here?
The Potency was “inactive”.

`O=C(O)Cc1cccc2ccccc12` was tested. Which Potency did it give?
Its Potency is “inactive”.

Which “activity change, negative = inhibition” value does the source give for `COCc1c(C(C)C)nc(C(C)C)c(/C=C/[C@@H](O)C[C@@H](O)CC(=O)O)c1-c1ccc(F)cc1` here?
Its value is 4.09% [at 53.7 µM] (inactive).

For `O=C(O)CN(CCOCCOCCN(CC(=O)O)CC(=O)O)CC(=O)O`, which activity change, negative = inhibition is on record?
Its activity change, negative = inhibition is 2.07% [at 0.439 µM] (inactive).

With `CC1(C)S[C@@H]2[C@H](NC(=O)[C@H](N)c3ccccc3)C(=O)N2[C@H]1C(=O)O` as the compound, how does the Potency read?
The Potency was “inactive”.

`Oc1ccc(/C=C/c2cc(O)cc(O)c2)cc1` was tested. Which Potency did it give?
The Potency was “inactive”.

For `CCCCN(CCCC)CCC(O)c1cc2c(Cl)cc(Cl)cc2c2cc(C(F)(F)F)ccc12` (stereo not given), which “activity change, negative = inhibition” value is on record?
Its value is -6.07% [at 53.7 µM] (inactive).

For `Cc1ccc(N)c(S(=O)(=O)O)c1`, which Potency is on record?
The Potency was “inactive”.

Which Potency does the source give for `Nc1cc(Cl)c(N)c(Cl)c1` here?
The Potency was 55.9 µM (active) and inactive.

For `O=C(O)c1ccc2c(c1)C(=O)OC2=O`, which Potency is on record?
Its Potency is “inactive”.

Which “activity change, negative = inhibition” value does the source give for `O=C1OCCO1` here?
Its value is 3.29% (inactive).

How did the “activity change, negative = inhibition” value turn out when `CC1(C)[C@H]2CC[C@]1(C)[C@H](O)C2` was run?
The value was 2.57% (inactive).

Which “activity change, negative = inhibition” value does the source give for `CC(=O)O[C@H]1CC[C@@]2(C)C(=CC[C@@H]3[C@@H]2CC[C@]2(C)C(C(C)=O)=CC[C@@H]32)C1` here?
Its value is 1.41% [at 53.7 µM] (inactive).

`O=S(=O)(O)c1cccc(S(=O)(=O)O)c1` was tested. Which “activity change, negative = inhibition” value did it give?
The value was -1.52% (inactive).

`CC1(C)O[C@@H]2C[C@H]3[C@@H]4CCC5=CC(=O)C=C[C@]5(C)[C@H]4[C@@H](O)C[C@]3(C)[C@]2(C(=O)CO)O1` was tested. Which “activity change, negative = inhibition” value did it give?
The value was 16.9% [at 53.7 µM] (inactive).

Which “activity change, negative = inhibition” value does the source give for `COCCC(=O)OC` here?
The value was 4.32% (inactive).

For `CC(=O)CCc1ccccc1`, which Potency is on record?
The Potency was “inactive”.
